Measurements: the supplement of paper PMC4683952
Structures can show the parent of a compound that is named as a salt. About 50 (4%) of roughly 1,200 compounds showed activity. This excerpt belongs to a sample that is enriched for actives. A number with no mark means an inactive call. Rule as the data show it: all actives reach 1.3 or more but so do some inactives.

These compounds were tested on Lgr5 (MarsCy1-Lgr5-EGFP, U2OS) (assay: cell-surface Lgr5 expression (SCi1 fluorescence, background-subtracted) relative to WT DMSO (fold of DMSO control); higher = more Lgr5 at the plasma membrane, active = hit call of the paper). Details: U2OS MarsCy1-Lgr5-EGFP stable; treatment time: overnight; 16 µM; library: Johns Hopkins Clinical Compound Library.

With `COc1cc(C2c3cc4c(cc3C(O)C(CO)C2C(=O)O)OCO4)cc(OC)c1OC.COc1cc(C2c3cc4c(cc3C(O)C(CO)C2C(=O)O)OCO4)cc(OC)c1OC.COc1cc(C2c3cc4c(cc3C(O)C3COC(=O)C23)OCO4)cc(OC)c1OC.COc1cc(C2c3cc4c(cc3C(O)C3COC(=O)C23)OCO4)cc(OC)c1OC` (stereo unspecified) [Podophyllum resin] the “cell-surface Lgr5 expression” value was 1.55 (active).
`NC(=O)CN1CC(O)CC1=O` (stereo unspecified) [Oxiracetam] was tested, and the “cell-surface Lgr5 expression” value was 1.36 (active).
For `C[C@]12CC[C@H](O)CC1=CC[C@@H]1[C@@H]2CC[C@]2(C)C(=O)CC[C@@H]12` [Prasterone (DHEA, dehydroepiandrosterone)], the “cell-surface Lgr5 expression” value was 1.33 (active).
`CC(C)(C)NCC(O)c1ccccc1Cl` (stereo unspecified) [Tulobuterol] was tested, and the “cell-surface Lgr5 expression” value was 1.42 (active).

First: CC(N)C(O)c1ccccc1 (stereo unspecified) [Norephedrine Hydrochloride (Phenylpropanolamine)]
Second: [O-][n+]1ccccc1[S-].[O-][n+]1ccccc1[S-].[Zn+2] [Pyrithione zinc (1-Hydroxypyridine-2-Thione Zinc Salt)]
The “cell-surface Lgr5 expression” value of the first is higher: 1.19 for the first, 0.923 for the second.

Going from `C=C[C@H]1CN2CC[C@H]1C[C@@H]2[C@@H](O)c1ccnc2ccccc12` [Cinchonine sulfate] to `C=CCN1C[C@H](C(=O)N(CCCN(C)C)C(=O)NCC)C[C@@H]2c3cccc4[nH]cc(c34)C[C@H]21` [Cabergoline], the “cell-surface Lgr5 expression” value falls from 1.25 to 0.958.

First: CCN(CC)C(=O)N[C@H]1C=C2c3cccc4[nH]cc(c34)C[C@H]2N(C)C1 [Lisuride]
Second: CN1C[C@H](C(=O)N[C@]2(C)O[C@@]3(O)[C@@H]4CCCN4C(=O)[C@H](Cc4ccccc4)N3C2=O)C[C@@H]2c3cccc4[nH]cc(c34)C[C@H]21 [Dihydroergotamine methanesulfonate]
The “cell-surface Lgr5 expression” value of the first is higher: 1.1 for the first, 0.612 for the second.

First: [S]=[Sb][S][Sb]=[S] [Antimony (III) sulfide]
Second: C=CCN=C=S [Allyl isothiocyanate]
The “cell-surface Lgr5 expression” value of the first is higher: 1.26 for the first, 0.99 for the second.

Going from `COc1ccc(O)c(C(C)(C)C)c1.COc1ccc(O)cc1C(C)(C)C` [Butylated hydroxyanisole] to `CN(C)C(=O)Oc1cc(OC(=O)N(C)C)cc(C(O)CNC(C)(C)C)c1` (stereo unspecified) [Bambuterol], the “cell-surface Lgr5 expression” value rises from 1.15 to 1.21.

Going from `ClC1=C(Cl)C2(Cl)C(CBr)CC1(Cl)C2(Cl)Cl` (stereo unspecified) [Bromocyclen] to `C[C@]12Cc3c[nH]nc3C[C@@H]1CC[C@@H]1[C@@H]2CC[C@@]2(C)[C@H]1CC[C@]2(C)O` [Stanozolol], the “cell-surface Lgr5 expression” value falls from 1.24 to 1.03.

Compared with `C[C@]12CCC(=O)C(O)=C1CC[C@@H]1[C@@H]2CC[C@]2(C)C(=O)CC[C@@H]12` [Formestane (4-Androsten-4-ol-3,17-dione)], `C[C@]12CC[C@H](O)CC1=CC[C@@H]1[C@@H]2CC[C@]2(C)C(=O)CC[C@@H]12` [Prasterone (dehydroisoandrosterone)] is lower in “cell-surface Lgr5 expression” value: 1.18 for the first, 1.09 for the second.

Going from `C=C1C[C@@H]2[C@H](CC[C@]3(C)C(=O)CC[C@@H]23)[C@@]2(C)C=CC(=O)C=C12` [Exemestane] to `C1CN1c1nc(N2CC2)nc(N2CC2)n1` [Triethylenemelamine], the “cell-surface Lgr5 expression” value falls from 1.48 to 1.39.

For `N[C@@H](Cc1ccc(N(CCCl)CCCl)cc1)C(=O)O` [Melphalan], the “cell-surface Lgr5 expression” value was 1.14.
